Measured values from PubChem BioAssay (NCATS).
Inconclusive results are not listed. Active and inactive are the calls of the source. The call rests on the fitted dose curve; in most records, active means well fitted curve in the direction sought with a large enough effect; inconclusive means small, poorly fitted or top-dose-only effect, or another doubt; inactive means no such curve, though single readings can be large; an effect the other way counts as inactive or inconclusive.

How the values were obtained:
[1] = qHTS of pediatric cancer cell lines to identify multiple opportunities for drug repurposing: Primary screen for Rh30 cells (AID 1347107); further: nearly all actives have a fitted effect of over 75% in size
In short: (§1)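 Viability after 48 h compound treatment at 37C, 500-1,000 cells/well, read as ATP luminescence with CellTiter-Glo. Primary screens used 11-point (MIPE, 0.78 nM-46 µM) or 8-point (NPC, 0.59 nM-46 µM) final concentrations; follow-up screens used 11-point dilutions.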

[2] = qHTS of pediatric cancer cell lines to identify multiple opportunities for drug repurposing: Primary screen for Rh41 cells (AID 1347108); further: nearly all actives have a fitted effect of over 70% in size
In short: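 Readout: CellTiter-Glo luminescence, 48 h treatment. Controls DMSO (neutral) and bortezomib 2.3 µM final (positive). Potency and efficacy taken from primary-screen concentration-response curves.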

[3] = qHTS of pediatric cancer cell lines to identify multiple opportunities for drug repurposing: Confirmatory screen for A673 cells (AID 1347110); further: nearly all actives have a fitted effect of over 65% in size
In short: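 A673 cells at 500-1,000 cells/well were dosed 5 h after plating, in dilution series up to 46 uM final; primary runs used 8 or 11 points and confirmatory runs used 11 points. Viability was read by CellTiter-Glo luminescence after 48 h, against DMSO and 2.3 uM bortezomib controls.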

[4] = qHTS of pediatric cancer cell lines to identify multiple opportunities for drug repurposing: Confirmatory screen for SK-N-MC cells (AID 1347111);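 further: cells exposed to compound for 48 h before the readout; nearly all actives have a fitted effect of over 70% in size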
In short: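 SK-N-MC cells at 500-1,000 cells/well in growth media were pre-incubated 5 h, then exposed to compounds at 11-point dilutions for 48 h at 37 degrees C, 5% CO2. Viability was read as CellTiter-Glo luminescence.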

[5] = qHTS of pediatric cancer cell lines to identify multiple opportunities for drug repurposing: Confirmatory screen for BT-12 cells (AID 1347112); further: nearly all actives have a fitted effect of over 55% in size
In short: as §1

[6] = qHTS of pediatric cancer cell lines to identify multiple opportunities for drug repurposing: Confirmatory screen for LAN-5 cells (AID 1347113); further: nearly all actives have a fitted effect of over 65% in size
In short: as §1

[7] = qHTS of pediatric cancer cell lines to identify multiple opportunities for drug repurposing: Confirmatory screen for DAOY cells (AID 1347114); further: nearly all actives have a fitted effect of over 65% in size
In short: (§2)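 Viability measured as metabolically active cells via CellTiter-Glo luminescence following 48 hours of compound exposure, 11-point dilutions in confirmatory testing. 500-1,000 cells/well plated 5 hours before dosing; controls were DMSO and 2.3 µM bortezomib.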

[8] = qHTS of pediatric cancer cell lines to identify multiple opportunities for drug repurposing: Confirmatory screen for NB-EBc1 cells (AID 1347115); further: nearly all actives have a fitted effect of over 45% in size
In short: as §1

[9] = qHTS of pediatric cancer cell lines to identify multiple opportunities for drug repurposing: Confirmatory screen for SJ-GBM2 cells (AID 1347116); further: nearly all actives have a fitted effect of over 60% in size
In short: as §2

[10] = qHTS of pediatric cancer cell lines to identify multiple opportunities for drug repurposing: Confirmatory screen for BT-37 cells (AID 1347117); further: nearly all actives have a fitted effect of over 55% in size
In short: as §1

[11] = qHTS of pediatric cancer cell lines to identify multiple opportunities for drug repurposing: Confirmatory screen for TC32 cells (AID 1347118); further: nearly all actives have a fitted effect of over 65% in size
In short: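 TC32 cells, 500-1,000/well in growth medium, compound-treated 48 h at 37 °C; viability from CellTiter-Glo luminescence. Primary screen: MIPE 11-point (0.78 nM–46 µM final), NPC 8-point (0.59 nM–46 µM final); confirmatory at 11-point dilutions.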

[12] = qHTS of pediatric cancer cell lines to identify multiple opportunities for drug repurposing: Confirmatory screen for MG 63 (6-TG R) cells (AID 1347119); further: nearly all actives have a fitted effect of over 55% in size
In short: as §1

[13] = qHTS of pediatric cancer cell lines to identify multiple opportunities for drug repurposing: Confirmatory screen for Rh41 cells (AID 1347123);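 further: 48 h compound exposure; nearly all actives have a fitted effect of over 60% in size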
In short: as §1

[14] = qHTS of pediatric cancer cell lines to identify multiple opportunities for drug repurposing: Confirmatory screen for RD cells (AID 1347124)
In short: as §1

[15] = qHTS of pediatric cancer cell lines to identify multiple opportunities for drug repurposing: Confirmatory screen for Rh18 cells (AID 1347125); further: nearly all actives have a fitted effect of over 55% in size
In short: as §1

[16] = qHTS of pediatric cancer cell lines to identify multiple opportunities for drug repurposing: Confirmatory screen for Rh30 cells (AID 1347126); further: nearly all actives have a fitted effect of over 55% in size
In short: as §1

[17] = qHTS of pediatric cancer cell lines to identify multiple opportunities for drug repurposing: Confirmatory screen for OHS-50 cells (AID 1347128)
In short: as §1

Furin (Homo sapiens) = Furin (Homo sapiens) (UniProt P09958); experiment: Furin counterscreen qHTS for Zika virus inhibitors (AID 1347149); further: nearly all actives have a fitted effect of over 70% in size
In short: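 Fluorogenic cleavage of BOC-RVRR-AMC (2 microM final, Km ~15 µM) was monitored (ex 340, em 450 nm) at 37C after 15 min RT preincubation of 5 nM furin with compounds in HEPES pH 7.0 buffer with CaCl2 and Triton X-100. Percent inhibition was fitted to a 4-parameter Hill curve.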

Measured: Potency
Potency means the concentration at half of the fitted maximal effect.

Furin (Homo sapiens), sequence (P09958 whole entry, looked up): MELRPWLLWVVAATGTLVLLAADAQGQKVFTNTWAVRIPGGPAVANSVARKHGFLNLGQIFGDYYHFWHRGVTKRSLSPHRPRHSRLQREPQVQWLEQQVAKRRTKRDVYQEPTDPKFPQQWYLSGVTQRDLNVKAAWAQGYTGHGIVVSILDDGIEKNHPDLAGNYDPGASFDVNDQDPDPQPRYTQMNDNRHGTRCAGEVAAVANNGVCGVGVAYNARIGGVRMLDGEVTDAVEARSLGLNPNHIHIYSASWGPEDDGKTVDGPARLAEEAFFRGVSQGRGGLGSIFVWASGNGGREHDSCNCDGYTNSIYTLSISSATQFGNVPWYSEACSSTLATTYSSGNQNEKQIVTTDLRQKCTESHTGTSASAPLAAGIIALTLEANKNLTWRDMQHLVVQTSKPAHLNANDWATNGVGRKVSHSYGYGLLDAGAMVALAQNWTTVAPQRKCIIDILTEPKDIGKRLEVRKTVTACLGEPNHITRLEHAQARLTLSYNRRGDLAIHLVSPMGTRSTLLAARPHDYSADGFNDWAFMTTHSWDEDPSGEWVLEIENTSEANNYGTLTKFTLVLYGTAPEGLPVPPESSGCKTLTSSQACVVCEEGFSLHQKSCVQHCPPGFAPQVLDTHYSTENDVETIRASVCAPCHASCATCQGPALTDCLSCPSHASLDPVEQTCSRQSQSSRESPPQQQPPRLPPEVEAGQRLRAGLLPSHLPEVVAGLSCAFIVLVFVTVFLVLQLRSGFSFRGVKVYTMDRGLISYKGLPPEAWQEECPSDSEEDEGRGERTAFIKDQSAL

CCCCC(CC)CN=C(N)NC(N)=NCCCCCCN=C(N)NC(N)=NCC(CC)CCCC (stereo unspecified)
active: [1] 18.8 µM | [2] 21.1 µM | [3] 3.29 µM | [4] 7.37 µM | [5] 5.22 µM | [6] 7.37 µM | [7] 4.14 µM | [8] 9.27 µM | [9] 1.17 µM | [10] 8.27 µM | [11] 8.27 µM | [12] 2.93 µM | [13] 7.37 µM | [14] 1.04 µM | [15] 13.1 µM | [16] 1.47 µM | [17] 13.1 µM | Furin (Homo sapiens) 21.5 µM

CC(Cc1cccc(C(F)(F)F)c1)NCCOC(=O)c1ccccc1 (stereo unspecified)
inactive: [1] | [2]

COc1cccc2c1C(=O)c1c(O)c3c(c(O)c1C2=O)C[C@@](O)(C(=O)CO)C[C@@H]3O[C@H]1C[C@H](N)[C@H](O)[C@H](C)O1
active: [2] 1.68 µM | [3] 0.928 µM | [4] 0.293 µM | [5] 4.65 µM | [6] 1.04 µM | [7] 9.27 µM | [8] 3.29 µM | [9] 2.61 µM | [10] 0.657 µM | [11] 0.465 µM | [12] 5.85 µM | [13] 1.47 µM | [14] 5.22 µM | [15] 5.22 µM | [17] 14.7 µM
inactive: [1]

C[C@]12C=CC(=O)C=C1[C@@H](F)C[C@@H]1[C@@H]2[C@@H](O)C[C@@]2(C)[C@H]1CC[C@]2(O)C(=O)CO
not listed: [9] | [13] | Furin (Homo sapiens)
inactive: all other assays above
